The full list was thinned out, with hits kept by preference.
LMNA splice mod – changes lamin A minigene splicing in HeLa cells; hit rate 0.01% among 200,000; AID 1487; HeLa LMNA splicing GFP/RFP minigene ratio, 48 h; Potency, µM (doses to about 46.1 µM), for inactives: at the top dose ratio change, negative = inhibition, hits mostly inhibitors; active = well fitted inhibition curve with a large enough effect in the signal ratio, with a control signal flat, not every such curve was filed as active; inconclusive = small, poorly fitted or top-dose-only effect, or effect the other way, or a change in a side signal; the % refers to the signal ratio; also: potency is read from the fitted curve at half-maximal effect
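S3 HeLa stable clones carrying a lamin A-EGFP splicing minigene plus DsRed2 were seeded at 600 cells/well in Opti-MEM with 2% FBS, pin-dosed and incubated 48 h at 37°C. Acumen cytometry (488 nm) gave the GFP/RFP total-intensity ratio.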
PNC inhibitor – inhibitors of perinucleolar compartment assembly. hit rate 3.1% among 140,000. AID 2417. PC3M PTB-GFP, PNC prevalence imaging, 16 h; active compounds read low. activity change (PNC), negative = inhibition, % at 10 µM;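 active = readout at or below -70, meaning at least 70% loss of cells showing the perinucleolar compartment, a nuclear body marking cancer cells; inconclusive = readout between -30 and a set limit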;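 also: plate controls were DMSO wells for no effect and camptothecin positive control wells for full effect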
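Read-out is percentage of cells bearing a perinucleolar compartment, from automated 20x imaging of fixed, Hoechst-stained PC3M PTB-GFP cells. Cells were seeded 4 h, then exposed 16 h to compound (23 nl of library stock) in duplicate plates.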
IMPase inh – IMPase inhibition in cells | inhibition (IP1 accumulation), % at 46.1 µM | 120,000 tested, under 10 active | CHO-M1 cells, IP1 accumulation, HTRF TR-FRET ratio; active = well fitted curve in the direction sought with a large enough effect in the signal ratio, not every such curve was filed as active; inconclusive = small, poorly fitted or top-dose-only effect, or a change in a side signal; inactive = no such curve, though single readings can be large or run the other way; the % refers to the signal ratio;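 also: cells stimulated with carbachol in lithium chloride buffer; plate controls were DMSO basal wells for no effect and reference inhibitor wells for full effect; higher means more IMPase inhibition seen as more IP1 and lower FRET ratio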
Target sequence (P97697 whole entry, looked up): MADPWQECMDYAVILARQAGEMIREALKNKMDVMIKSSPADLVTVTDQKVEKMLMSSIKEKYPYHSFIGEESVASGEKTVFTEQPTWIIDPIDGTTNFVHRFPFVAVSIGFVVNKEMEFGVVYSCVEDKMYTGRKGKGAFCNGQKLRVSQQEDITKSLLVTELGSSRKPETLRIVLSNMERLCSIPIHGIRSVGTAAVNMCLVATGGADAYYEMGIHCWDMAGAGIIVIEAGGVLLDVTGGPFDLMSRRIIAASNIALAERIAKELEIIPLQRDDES
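In this qHTS, compounds (final up to 46 uM) act on CHO-M1 cells that are then activated through the M1 receptor with carbachol, in pH 7.4 buffer containing 50 mM LiCl, for 30 min. IP1 accumulation is quantified by the IP-One immunoassay.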
The depositor's hits bear a star; u = inconclusive; x = no result given; [ ] = remark or other dose. Unless noted, % is scaled to controls: 0 for no effect and ±100 for the full control effect.

SMILES	LMNA splice mod	PNC inhibitor	IMPase inh
CCOc1ccc(-n2c(N)c(C(=O)NCc3ccco3)sc2=S)cc1	3.2%	-85.6*	11.3
O=C(CCc1ccc(S(=O)(=O)N2CCOCC2)cc1)N/N=C/c1ccc(F)cc1F	-5.4%[46 µM]	x	x
COc1cc(C2C(=O)N(C3CCCCCC3)CC(=O)N2Cc2ccccc2)ccc1OC(C)C (stereo not given)	-4.5%[46 µM]	x	x
CCCCCCCCNC(C)C(O)c1ccc(SC(C)C)cc1 (stereo not given)	u	-114.6*	x
Nc1ccc2c(c1)C(=O)C(=O)c1ccccc1-2	u	-81.1*	u
O=C(Cc1coc2ccc3ccccc3c12)NCc1ccccc1	-3.2%	-8.4	8.5
CCOc1ccc2c3c(c(=O)oc2c1OCC)CCCC3	-2.9%	u	-5.6
CC(C)(C)NC(=O)CCC1COc2ccccc2O1 (stereo not given)	25.6%	15.5	1.8
CCCCN1C(=O)CN(C2CCCCCC2)C(=O)C1c1ccc(OCCC)c(OC)c1 (stereo not given)	-11.3%[46 µM]	x	x
COc1cccc(C2CC(c3c(F)cccc3Cl)n3nc(N)nc3N2)c1 (stereo not given)	-8.0%	-109.8*	13.5
COc1cc(OC)c(-c2nn3c(-c4cccnc4)nnc3s2)cc1OC	-1.5%	-2.0	-0.4
CCCOc1cccc(OCCSc2nc(C)cc(=O)[nH]2)c1	u	-85.7*	7.1
C=CCOc1ccc2ccccc2c1/C=N/O	5.1%	27.4	-0.4
COc1cccc(CNC(=O)Nc2cc(C(=O)NCc3cccc(F)c3)ccc2N2CCCC2)c1	-9.2%[46 µM]	x	x
Cn1ccnc1SCC(=O)NC12CC3CC(CC(C3)C1)C2	13.2%	-126.5*	6.6
Cc1cccc(NC(=O)c2cnc3n(c2=O)CCS3)c1	2.7%	18.5	-16.2
COc1ccc(C)cc1NC(=O)C1CCCN(c2ncnc3onc(C)c23)C1 (stereo not given)	-1.9%[46 µM]	x	x
CSc1nsc(N/N=C/c2ccc3c(c2)OCO3)c1C#N	5.3%[9.22 µM]	x	x
Cc1cc(N2CCN(S(=O)(=O)Cc3ccccc3)CC2)n2ncnc2n1	-6.8%	-99.2*	0.3[1.84 µM]
Cc1ccccc1OCC(=O)Nc1nnc(SCc2cc(=O)n3cccc(C)c3n2)s1	-3.8%[46 µM]	x	x
CCc1ccc(Oc2nc3c(C)cccn3c(=O)c2/C=C(\C#N)c2nc3ccccc3[nH]2)cc1	x	x	-10.1
CN1CC2([N+](=O)[O-])CC=C(Oc3ccccc3)C([N+](=O)[O-])(C1)C2 (stereo not given)	13.1%	-20.0	-0.7
Cc1cc(-c2ccccc2)n(-c2cc(N/N=C/c3ccccc3O)ncn2)n1	u	-90.6*	x
Cc1cccc(C(CC(=O)N2CCCC2)c2ccccc2)c1O (stereo not given)	1.8%	37.2	-3.3
CCOc1ccc(-c2nnc(SCC(=O)NCc3ccc(C)cc3)nc2-c2ccc(OCC)cc2)cc1	-22.1%[46 µM]	x	x
SMILES	LMNA splice mod	PNC inhibitor	IMPase inh
COc1c(Cl)cc(C(=O)Nc2ccccc2C(=O)O)cc1Cl	u	45.1	8.3
COc1cccc(C(=O)Nc2ccc(NC(C)=O)cn2)c1	-6.2%	-115.7*	u
CCOC(=S)N/C(=N\S(=O)(=O)c1ccccc1)c1ccccc1	-8.9%	-100.0*	12.5
N#CC(=C1CCCC1)c1nc(-c2ccccc2)cs1	-7.5%	73.8	8.2
O=C(NCc1ccc(Cl)cc1)c1ccc2oc(=O)n(Cc3ccccc3)c2c1	1.6%[46 µM]	x	x
CCS(=O)(=O)N1CC(=O)N(c2ccc(Cl)cc2C)C(C)(C(=O)NC2CCCCCC2)C1 (stereo not given)	1.1%[46 µM]	x	x
CCOc1ccc(-c2nc(CCl)cs2)cc1	-4.2%[46 µM]	x	x
COC(=O)Cc1nnc(NC(=O)C(C)C)s1	8.9%	u	-0.4
Cc1cc(C)cc(OCc2ccc(C(=O)Nc3ccccc3F)o2)c1	x	x	-3.7
CCCCN(C)C1=CC2=CC(=C(C#N)C#N)CCC2CC1 (stereo not given)	u	-82.6*	x
COCCn1ccc2c(OCC(=O)Nc3cccc(C(F)(F)F)c3)cccc2c1=O	-13.3%[46 µM]	x	x
CCCCOC(=O)c1ccc(NC(=O)c2cc(-c3cccs3)on2)cc1	6.0%[46 µM]	x	x
COc1cc(NC(=O)Cn2cnc3c2c(=O)n(C)c(=O)n3C)c(OC)cc1Cl	x	x	-9.6
O=C(N/N=C/c1cc2c3c(c1O)CCCN3CCC2)c1ccccc1O	u	-112.8*	x
O=S(=O)(Nc1cccc(C(F)(F)F)c1)c1cccnc1	4.3%	22.4	38.0
O=c1[nH]ccc2c(O)cccc12	u	x	-0.8
CCN(CC)S(=O)(=O)c1ccc(/C=C/C(=O)OCC(=O)N(C(C)C)C(C)C)cc1	-0.9%[46 µM]	x	x
O=C(Nc1ccc2c(c1)OCCO2)C1CCN(C(=O)c2ccccc2)CC1	3.3%	-104.8*	0.0
O=C(COc1ccc(F)cc1)Nc1nnc(S(=O)(=O)N2CCc3ccccc32)s1	-17.1%[46 µM]	x	x
COc1ccc(N2CCN(C(=O)Cn3nnc(-c4ccccc4N)n3)CC2)cc1	4.2%[46 µM]	x	x
Cc1ccc(CCNC(=O)c2ccc(Nc3nc4ccccc4n4nnnc34)cc2)cc1	x	x	-10.0
CCOc1ccccc1CNS(=O)(=O)c1cnc(N)nc1	2.6%[46 µM]	x	x
CCOc1ccc(CNC(=O)C2=Cc3cccc(OC)c3OC2)cc1	4.7%[46 µM]	x	x
CCCOC(=S)N/C(=N\S(=O)(=O)c1ccccc1)c1ccccc1	-7.6%	-22.1	-2.5
O=C(c1ccco1)N1CCN(CC(O)COc2ccc3oc4ccccc4c3c2)CC1 (stereo not given)	u	-92.6*	-8.4
SMILES	LMNA splice mod	PNC inhibitor	IMPase inh
CC(=O)c1ccc(NC(=O)Cn2c(=O)cc(C)c3c(C)nn(-c4cccc(F)c4)c32)cc1	9.7%[46 µM]	x	x
COCCNc1nc(C(C)(C)C)nc2c1nnn2Cc1ccccc1Cl	22.9%	-102.1*	5.2
CC1CCN(CCOc2ccccc2-c2ccccc2)CC1	1.9%	-105.2*	x
CCCC(=O)Nc1ccccc1NC(=O)c1ccc(OCC)c(OCC)c1	17.2%[46 µM]	x	x
NS(=O)(=O)c1ccc(CCNc2ncnc3c2cnn3-c2cccc(Cl)c2)cc1	-17.8%[46 µM]	x	x
S=c1nc(-c2ccccc2Cl)n(Cc2cccnc2)c2c1CCCC2	u	-88.3*	x
CCOC(=O)c1ccccc1NC(=O)N1CCC(CN2CCOCC2)CC1	-6.4%[46 µM]	x	x
Cc1nc(-c2cccc(NS(C)(=O)=O)c2)cs1	u	u	-2.4
Cc1ccccc1OCC(=O)Nc1ccccc1C(=O)OCc1cc(=O)n2c(C)csc2n1	-1.6%[46 µM]	x	x
Cc1cc(NC(=O)N2CCC(CN3CCOCC3)CC2)ccc1Br	-8.5%[46 µM]	x	x
O=C(CSc1nc2ccccc2nc1Cc1ccc(Cl)cc1)N1CCCc2ccccc21	-15.9%[46 µM]	x	x
Cc1cc(C)nc(SCCS(=O)Cc2ccc(Cl)cc2)n1 (stereo not given)	-11.8%	-110.0*	-7.4
Cc1cc(C)n(-c2ccc(OCC(=O)O)nn2)n1	-2.4%	-115.4*	2.4

Assay outcomes (PubChem BioAssay)
